Screens deposited in PubChem by National Center for Advancing Translational Sciences (NCATS).
In the library only some 11% were active in any assay of this set; here they are far more common.
NPR1 antag: Natriuretic polypeptide receptor (hNpr1) antagonism - Primary qHTS. Atrial natriuretic peptide receptor 1 (Homo sapiens), P16066. Potency, µM (top dose mostly 46.3 µM), for the others: top-dose activity change, negative = inhibition, most hits filed as inhibitors. actives 1.6% (n = 76,000). HEK293 hNpr1 GloSensor cGMP, ANP-stimulated luminescence; calls by dose curve; note: nearly all actives have a fitted effect of over 60% in size
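HEK293 cells stably expressing human Npr1 and cGMP GloSensor pGS-40F, loaded 2 h with 2% GloSensor reagent, given compound 30 min at room temperature. Luminescence read before and 20 min after 0.1 nM hNppA.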
3T3 cytotox: Cytotoxic Profiling in NIH 3T3 Cell Line of Diverse Libraries Using Quantitative High-Throughput Screening | NIH 3T3 viability, CellTiter-Glo ATP luminescence, 48-72 h | Potency, µM (highest dose often 96.7 µM), without a hit: at the top dose activity change, negative = cytotoxicity, usual class: inhibitors | actives 4.3% (n = 94,000); note: nearly all actives have a fitted effect of over 55% in size
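First NIH 3T3 cells are plated at 400 cells/well; next compound is pinned in; then plates incubate 48 or 72 hr at 37 °C; finally CellTiter-Glo is added and luminescence read after 10 min.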
HEK293 tox: Cytotoxic Profiling in HEK 293 Cell Line of Diverse Libraries Using Quantitative High-Throughput Screening. HEK 293 viability, ATP luminescence (CellTiter-Glo), 48-72 h. Potency, µM (top dose mostly 115 µM), for inactives: at the top dose activity change, negative = cytotoxicity, most hits filed as inhibitors. actives 6.6% (n = 94,000); note: nearly all actives have a fitted effect of over 60% in size
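qHTS cytotoxicity; HEK 293, 250 cells/well; compound pinned; 48 or 72 hr, 37 degree Celsius, 5% CO2, 95% humidity; CellTiter-Glo, 10 min RT; luminescence (ATP).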
Luciferase inh: Firefly luciferase inhibition profiling of diverse chemical library using quantitative high-throughput screening. Luciferin 4-monooxygenase (Photinus pyralis), P08659. purified P. pyralis luciferase, luminescence, biochemical. Potency, µM (doses to about 115 µM), actives largely listed as inhibitors. actives 2.5% (n = 76,000). AID 1347043, 2019; note: nearly all actives have a fitted effect of over 65% in size
Target sequence (P08659 whole entry, looked up): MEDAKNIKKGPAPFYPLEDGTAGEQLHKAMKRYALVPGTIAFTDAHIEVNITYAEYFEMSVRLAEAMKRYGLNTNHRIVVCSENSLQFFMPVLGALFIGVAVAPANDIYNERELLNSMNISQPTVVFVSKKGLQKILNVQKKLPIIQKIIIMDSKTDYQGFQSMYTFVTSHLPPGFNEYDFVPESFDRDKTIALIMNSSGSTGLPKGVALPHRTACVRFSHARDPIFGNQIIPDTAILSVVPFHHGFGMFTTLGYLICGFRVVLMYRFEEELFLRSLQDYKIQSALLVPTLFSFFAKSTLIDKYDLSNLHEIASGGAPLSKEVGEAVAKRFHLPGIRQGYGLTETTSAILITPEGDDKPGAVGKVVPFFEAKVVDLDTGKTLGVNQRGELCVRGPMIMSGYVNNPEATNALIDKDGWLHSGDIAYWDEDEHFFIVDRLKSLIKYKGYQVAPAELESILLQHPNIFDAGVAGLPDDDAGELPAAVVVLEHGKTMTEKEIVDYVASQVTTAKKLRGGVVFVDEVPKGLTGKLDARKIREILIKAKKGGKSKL
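Luminescence read by CCD imaging after purified firefly luciferase (10nM final) was added to substrate buffer holding 10uM D-luciferin and 10uM ATP, pH 7.5, pre-dosed with compound.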
The depositor's hits bear a star; i = inactive; ? = inconclusive; . = no result given; [ ] = dose if it differs, or a comment. Unless noted, calls come from the whole dose curve; as a rule, active = well fitted curve in the direction sought with a large enough effect; inconclusive = small, poorly fitted or top-dose-only effect, or another doubt; inactive = no such curve, though single readings can be large; an effect the other way counts as inactive or inconclusive. % is set by controls: 0 for no effect and ±100 for the full control effect; potency is the fitted concentration of half-maximal effect.

SMILES	NPR1 antag	3T3 cytotox	HEK293 tox	Luciferase inh
COc1cc(NC(=O)c2ccc3c(c2)N(C)C2CCCCCN2C3=O)cc(OC)c1OC (configuration not stated)	-19.9%	35.5µM*	39.8µM*	i
O=C(c1ccc(F)cc1)N1CCCC(C(=O)N2CCC(c3nc4ncccc4[nH]3)CC2)C1 (configuration not stated)	.	-12.7%	i	.
COc1ccc(-c2ccc(C(=O)Nc3ccccc3F)c(Cl)c2)nn1	.	-25.6%	?	.
COc1ccc(OCC2(C)COc3ccc(C(=O)N(C)C)cc3N2)cc1 (configuration not stated)	?	-30.2%[138 µM]	?	i
COc1ccc(-c2ccccc2C(=O)NCC(F)(F)F)nn1	.	-20.4%[138 µM]	-13.2%[172 µM]	.
O=C(NCc1ccc(F)cc1)c1nn(CCOc2ccccc2)c2c1CNCC2	.	?	39.8µM*	.
Cc1ccc(S(=O)(=O)Nc2ccc(C)n(CC(=O)N3CCCCCC3)c2=O)cc1	-0.8%	i	3.7%	i
O=C(N[C@H]1CO[C@H]2[C@@H]1OC[C@@H]2Nc1nccc(-c2ccc(-c3ccccc3)cc2)n1)c1ccccc1	?	?	10µM*	i
COc1cccc(-c2cc3c(=O)n(CCNC(=O)COc4ccccc4)ccn3n2)c1	-23.0%	-20.2%	-23.3%	25.1µM*
Cc1ccncc1C(=O)N1CCC(N2C(=O)C3(CCCC3)C2c2scnc2C)CC1 (configuration not stated)	.	i	-6.8%	.
Cn1ccc(NC(=O)C2(C)CCCc3cnc(NCc4ccccc4)nc32)n1 (configuration not stated)	-5.1%[70.6 µM]	44.7µM*	?	i
O=C(c1c(F)cccc1F)N1CCC(n2cc(-c3nc(-c4ccccc4)no3)nn2)CC1	1.12µM*	?	?	i
Cc1cccc(CN2CCNc3cnc(Oc4ccccc4)cc3C2)c1	-14.2%[70.6 µM]	-27.6%[138 µM]	89.1µM*	i
O=C(Cc1ccc(F)cc1)N1CCC2(CC1)CCN(Cc1cccs1)c1ccccc1O2	-4.3%	-22.9%	-17.7%	i
CCN1CCN(C(=O)c2cc(-c3ccc(Cl)cc3Cl)c3nncn3n2)CC1	.	-15.9%[138 µM]	-2.6%[172 µM]	.
Cc1ccc(C)c(S(=O)(=O)N2CCCC(Cn3c(C)nc4cccnc43)C2)c1 (configuration not stated)	?	25.1µM*	39.8µM*	i
COc1cccc(CC(=O)N2CCC(N3CC(OCC4CC4)C34CCOCC4)CC2)c1 (configuration not stated)	-2.7%	3.8%	-9.1%	i
CC1(c2ccccc2)N(Cc2ncccn2)C(=O)OC12CCN(Cc1cccc(OC(F)(F)F)c1)CC2 (configuration not stated)	-7.7%	39.8µM*	50.1µM*	i
COc1ccc(-c2nnc3ccc(Nc4cccc(OC)c4)nn23)nc1	-10.6%[70.6 µM]	?	?	i
O=C(c1ccccc1F)N1CC(Oc2ccc(-c3nc(-c4ccccc4)no3)cc2)C1	7.08µM*	44.7µM*	28.2µM*	?
CN1CCCC2(C1)CN(Cc1cccnc1)c1ccc(C(=O)Nc3ccc(F)cc3)cc12 (configuration not stated)	2.6%[70.6 µM]	?	?	i
O=C(C1CCCC1)N1CCn2c(nnc2-c2ccccc2)C1	5.0%[70.6 µM]	-30.8%[138 µM]	-10.6%[172 µM]	i
Cc1ccccc1-c1cc(-c2cn[nH]c2)c2cncn2c1	-22.7%[70.6 µM]	70.8µM*	?	i
O=C(Nc1ccccc1F)NC1CCc2nn(CC3CC3)c(=O)n2CC1 (configuration not stated)	.	-22.5%	-8.9%	.
Oc1ccccc1CN1CCOC[C@H]1c1ncc(-c2cccc(Cl)c2)[nH]1	-17.9%[70.6 µM]	?	89.1µM*	i
SMILES	NPR1 antag	3T3 cytotox	HEK293 tox	Luciferase inh
CCC(CNC(=O)c1csc2nc(-c3ccccc3Cl)cn12)N(C)C (configuration not stated)	6.6%	?	?	i
Fc1ccccc1CN1CCNc2cnc(Oc3ccccc3)cc2C1	-3.7%[70.6 µM]	?	79.4µM*	i
CNC(=O)c1cc(C2CC2)nc2onc(C3CCN(C(=O)Nc4ccc(C)c(F)c4)C3)c12 (configuration not stated)	.	?	44.7µM*	.
COc1ccccc1-n1c(=O)c(C(=O)N2CCN(C(=O)C3CCCC3)CC2)nc2cccnc21	.	-11.6%	4.4%	.
COc1ccccc1C(=O)NC1CCCN(Cc2cccc(-c3ccc(C)c(Cl)c3)c2)C1 (configuration not stated)	.	?	39.8µM*	.
CN(C)c1cccc(Oc2nnnn2[C@H]2CO[C@H]3[C@@H]2OC[C@@H]3NC(=S)Nc2cccc(C#N)c2)c1	-4.6%	?	44.7µM*	i
CCc1ccccc1S(=O)(=O)N1CCCC(Cn2c(C3CC3)nc3cccnc32)C1 (configuration not stated)	-19.2%	?	39.8µM*	i
